In PubChem BioAssay (NCATS):
Where “and” joins values, the source holds several entries; their conditions need not be identical. Identical values can stand only once. Inconclusive results are not listed. Some structures have more than one record in an assay (separate samples or runs), and their calls can disagree. Calls of active or inactive are those of the source. Unless noted, calls follow the shape of the dose curve; as a rule, active = well fitted curve in the direction sought with a large enough effect; inconclusive = small, poorly fitted or top-dose-only effect, or another doubt; inactive = no such curve, though single readings can be large; an effect the other way counts as inactive or inconclusive. Non-standard residues stand in square brackets, D forms with d. Residues, ends and D or L forms follow the SMILES beside them. *: point of attachment. Sta = CC(C)C[C@H](N)[C@@H](O)CC(=O)O; Isovaleryl = CC(C)CC(=O)*

Assays:
[1] = molecular target: Voltage-gated inwardly rectifying potassium channel KCNH2 (Homo sapiens) (UniProt Q12809); assay: qHTS Assay for Small Molecule Inhibitors of the Human hERG Channel Activity (AID 588834);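 also: lower thallium flux fluorescence means stronger hERG block; nearly all actives have a fitted effect of over 50% in size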; also: potency is read from the fitted curve at half-maximal effect
Voltage-gated inwardly rectifying potassium channel KCNH2 (Homo sapiens), sequence (Q12809 whole entry, looked up): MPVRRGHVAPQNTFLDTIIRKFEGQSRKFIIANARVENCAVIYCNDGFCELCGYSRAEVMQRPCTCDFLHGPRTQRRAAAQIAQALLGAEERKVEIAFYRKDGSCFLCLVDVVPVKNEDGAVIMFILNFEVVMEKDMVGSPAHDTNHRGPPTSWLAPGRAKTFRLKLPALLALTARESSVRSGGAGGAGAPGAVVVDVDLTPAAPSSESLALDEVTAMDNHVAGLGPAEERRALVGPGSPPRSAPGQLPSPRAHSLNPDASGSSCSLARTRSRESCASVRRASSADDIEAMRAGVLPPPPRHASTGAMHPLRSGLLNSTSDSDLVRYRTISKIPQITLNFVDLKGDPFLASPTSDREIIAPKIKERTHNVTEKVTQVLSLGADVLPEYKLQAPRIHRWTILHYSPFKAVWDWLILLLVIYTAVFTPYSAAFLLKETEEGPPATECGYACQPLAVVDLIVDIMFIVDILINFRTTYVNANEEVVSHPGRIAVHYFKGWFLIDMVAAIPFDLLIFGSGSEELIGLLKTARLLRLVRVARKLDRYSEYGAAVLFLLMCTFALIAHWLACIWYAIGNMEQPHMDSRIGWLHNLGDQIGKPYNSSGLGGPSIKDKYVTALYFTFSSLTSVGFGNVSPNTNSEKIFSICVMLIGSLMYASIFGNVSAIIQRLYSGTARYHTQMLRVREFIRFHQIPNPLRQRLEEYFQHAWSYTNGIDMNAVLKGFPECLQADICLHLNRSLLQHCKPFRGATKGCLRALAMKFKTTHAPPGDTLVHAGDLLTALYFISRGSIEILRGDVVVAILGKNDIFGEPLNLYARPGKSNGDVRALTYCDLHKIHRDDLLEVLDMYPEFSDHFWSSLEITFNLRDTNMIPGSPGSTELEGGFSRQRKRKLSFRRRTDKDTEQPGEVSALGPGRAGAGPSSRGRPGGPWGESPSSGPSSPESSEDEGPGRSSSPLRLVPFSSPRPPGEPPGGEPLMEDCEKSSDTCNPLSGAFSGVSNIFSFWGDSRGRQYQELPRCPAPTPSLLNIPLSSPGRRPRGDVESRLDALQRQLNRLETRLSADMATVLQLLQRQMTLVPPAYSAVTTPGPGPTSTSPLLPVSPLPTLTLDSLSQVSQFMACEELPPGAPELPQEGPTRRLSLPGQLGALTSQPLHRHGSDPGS
Outline: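 Measured: FluxOR fluorescence after thallium stimulation in U2OS cells transduced with hERG by baculovirus. Compounds pre-incubated around 10 min; medium Opti-MEM with 2% FCS. AC50 from Hill equation.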

[2] = molecular target: Luciferin 4-monooxygenase (Photinus pyralis) (UniProt P08659); assay: Biochemical firefly luciferase enzyme assay for NPC (AID 624030);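 also: purified P. pyralis luciferase at 10 nM with luciferin and ATP substrate; series mostly up to about 59 µM; 0% = DMSO and -100% = full luciferase inhibition by PTC124 control; nearly all actives have a fitted effect of over 70% in size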
Luciferin 4-monooxygenase (Photinus pyralis), sequence (P08659 whole entry, looked up): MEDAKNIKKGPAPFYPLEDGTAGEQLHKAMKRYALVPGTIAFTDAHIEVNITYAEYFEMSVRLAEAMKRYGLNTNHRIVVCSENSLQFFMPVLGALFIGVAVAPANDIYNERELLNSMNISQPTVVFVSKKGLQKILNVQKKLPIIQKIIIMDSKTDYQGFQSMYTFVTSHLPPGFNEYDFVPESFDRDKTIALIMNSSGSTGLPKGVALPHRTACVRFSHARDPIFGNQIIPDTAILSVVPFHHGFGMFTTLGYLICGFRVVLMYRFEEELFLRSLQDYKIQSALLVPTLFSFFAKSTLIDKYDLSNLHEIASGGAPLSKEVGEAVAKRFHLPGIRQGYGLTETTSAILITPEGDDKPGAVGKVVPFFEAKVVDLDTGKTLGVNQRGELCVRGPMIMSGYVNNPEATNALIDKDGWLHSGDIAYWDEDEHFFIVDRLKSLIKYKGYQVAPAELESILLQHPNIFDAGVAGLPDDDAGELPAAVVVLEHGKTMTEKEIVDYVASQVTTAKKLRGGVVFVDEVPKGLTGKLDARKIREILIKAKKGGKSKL
Outline: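 Direct inhibition of firefly luciferase enzyme (10 nM final, 50 mM Tris Acetate) assessed by luminescence within 5 minutes. Percent activity scaled between DMSO and PTC124 positive control, with concentration-effect curves classified by fit quality and response.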

[3] = molecular target: Vitamin D3 receptor (Homo sapiens) (UniProt P11473); assay: qHTS assay for small molecule antagonists of vitamin D receptor signaling (AID 588541; calls by dose curve;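 also: receptor activated by calcitriol during compound treatment; series mostly up to about 77 µM; % is scaled to controls: 0 for no effect and ±100 for the full control effect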)
Vitamin D3 receptor (Homo sapiens), sequence (P11473 whole entry, looked up): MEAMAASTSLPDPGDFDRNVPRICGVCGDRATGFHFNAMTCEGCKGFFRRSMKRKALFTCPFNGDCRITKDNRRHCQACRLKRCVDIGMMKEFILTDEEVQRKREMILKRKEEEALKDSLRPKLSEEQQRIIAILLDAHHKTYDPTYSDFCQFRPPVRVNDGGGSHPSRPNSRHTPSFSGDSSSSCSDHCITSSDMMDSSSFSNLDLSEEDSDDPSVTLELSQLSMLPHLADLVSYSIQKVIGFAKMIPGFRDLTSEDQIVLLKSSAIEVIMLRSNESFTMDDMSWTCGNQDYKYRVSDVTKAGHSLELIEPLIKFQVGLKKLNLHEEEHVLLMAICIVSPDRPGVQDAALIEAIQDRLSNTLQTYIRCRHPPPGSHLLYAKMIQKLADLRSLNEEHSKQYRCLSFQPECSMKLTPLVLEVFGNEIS
Outline: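 Antagonist-mode beta-lactamase reporter assay: HEK293T VDR-UAS-bla cells were exposed to titrated compound alongside 1-alpha,25-dihydroxyvitamin D3 at 3 nM final for 16 h. Values were normalized to the 50 nM agonist control and DMSO basal, with IC50 and efficacy from Hill equation fits.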

[4] = molecular target: Vitamin D3 receptor (Homo sapiens) (UniProt P11473); assay: qHTS assay for small molecule agonists of vitamin D receptor signaling (AID 588543; calls by dose curve;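 also: 0% = DMSO basal and 100% = reference agonist control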)
Outline: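 qHTS in agonist mode: compound titrations stimulate a VDR-driven β-lactamase reporter in HEK293T cells over 16 h at 37 °C. Response normalized to 50 nM 1α,25-dihydroxyvitamin D3 = 100%, DMSO = 0%; Hill fitting gives EC50 and maximal response.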

[5] = qHTS assay for small molecule agonists of retinoid X receptor alpha signaling (AID 588544; calls by dose curve); conditions: HEK293T RXRa-UAS-bla, beta-lactamase reporter, 18 h; 530 nm emission
[6] = molecular target: Retinoic acid receptor RXR-alpha (Homo sapiens) (UniProt P19793); assay: as above
Retinoic acid receptor RXR-alpha (Homo sapiens), sequence (P19793 whole entry, looked up): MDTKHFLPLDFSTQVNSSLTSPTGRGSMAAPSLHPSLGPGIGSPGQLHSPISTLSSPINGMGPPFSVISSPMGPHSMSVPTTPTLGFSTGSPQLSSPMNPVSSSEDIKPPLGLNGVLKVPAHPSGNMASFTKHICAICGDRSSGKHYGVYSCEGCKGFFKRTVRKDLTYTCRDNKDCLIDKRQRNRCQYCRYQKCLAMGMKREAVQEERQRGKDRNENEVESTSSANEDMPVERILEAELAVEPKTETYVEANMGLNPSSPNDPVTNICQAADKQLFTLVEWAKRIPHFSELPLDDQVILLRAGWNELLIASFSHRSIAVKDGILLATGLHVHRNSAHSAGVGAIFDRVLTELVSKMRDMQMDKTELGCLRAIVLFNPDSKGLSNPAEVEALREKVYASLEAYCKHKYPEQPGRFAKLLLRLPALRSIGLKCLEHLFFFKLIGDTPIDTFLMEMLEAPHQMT

[7] = molecular target: Thyroid hormone receptor beta (Homo sapiens) (UniProt P10828); assay: qHTS assay for small molecule agonists of thyroid hormone receptor beta signaling (AID 588545; calls by dose curve)
Thyroid hormone receptor beta (Homo sapiens), sequence (P10828 whole entry, looked up): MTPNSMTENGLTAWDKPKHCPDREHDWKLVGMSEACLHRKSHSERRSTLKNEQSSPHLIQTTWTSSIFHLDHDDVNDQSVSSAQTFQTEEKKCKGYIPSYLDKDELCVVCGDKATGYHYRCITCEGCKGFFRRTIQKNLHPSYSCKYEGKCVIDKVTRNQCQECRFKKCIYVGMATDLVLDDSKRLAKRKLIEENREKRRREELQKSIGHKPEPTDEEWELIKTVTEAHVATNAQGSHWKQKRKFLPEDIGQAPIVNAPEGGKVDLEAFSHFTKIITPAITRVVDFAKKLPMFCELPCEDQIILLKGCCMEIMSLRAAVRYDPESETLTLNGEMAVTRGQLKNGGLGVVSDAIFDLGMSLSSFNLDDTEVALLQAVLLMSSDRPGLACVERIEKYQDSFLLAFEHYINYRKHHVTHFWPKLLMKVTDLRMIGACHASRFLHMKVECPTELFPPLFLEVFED
Outline: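 Cells (2500/well) were seeded, incubated 4 hrs at 37 C, dosed with a compound series, incubated 18 hrs, loaded with CCF4 dye for 2 hrs at RT, then read for fluorescence. Data were scaled between DMSO (0%) and 10 nM T3 (100%).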

[8] = qHTS assay for small molecule antagonists of retinoid X receptor alpha signaling (AID 588546); conditions: HEK293T RXRa-UAS-bla, beta-lactamase ratio, antagonist mode; measured here: W530 green channel, cytotoxicity proxy;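 also: cells stimulated with 9-cis-retinoic acid as agonist; % is scaled to controls: 0 for no effect and ±100 for the full control effect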
Outline: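 Beta-lactamase reporter inhibition, read as CCF4 fluorescence ratio (ex 405, em 460/530 nm) after 2 h at RT. HEK293T UAS-bla cells, 2500/well, were stimulated with 9-cis-RA at 500 or 100 nM final alongside test compound for 18 h at 37 C.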

[9] = molecular target: Thyroid hormone receptor beta (Homo sapiens) (UniProt P10828); assay: qHTS assay for small molecule antagonists of thyroid hormone receptor beta signaling (AID 588547; active = well fitted inhibition curve with a large enough effect in the signal ratio, with a control signal flat, not every such curve was filed as active; the % refers to the signal ratio;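 also: cells stimulated with 0.4 nM T3 agonist during compound exposure; series mostly up to about 77 µM; % is scaled to controls: 0 for no effect and ±100 for the full control effect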); conditions: TR-UAS-bla HEK293, beta-lactamase ratio, antagonist mode, 18 h
Outline: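 Inhibition of T3-driven (0.4nM final) beta-lactamase reporter activity was measured over 0.59 nM to 92 uM compound after 18 h at 37 C. The cells were GripTite HEK293 TR-UAS-bla in charcoal/dextran-stripped serum, with CCF4 ratio read-out and IC50 from Hill fits.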

[10] = S16 Schwann cell viability assay (CellTiter-Glo assay) (AID 624031);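 also: native untransfected S16 rat Schwann cells; series mostly up to about 58 µM; plate controls were DMSO-treated cells for no effect and cell-free wells for full effect; nearly all actives have a fitted effect of over 70% in size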
Outline: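 Counter-screen for cytotoxicity: parental S16 rat Schwann cells lacking the PMP22 reporters, treated 24 h with compound, viability from cellular ATP by CellTiter-Glo luminescence, normalized to DMSO (0%) and no-cell wells.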

[11] = S16 Schwann cell PMP22 intronic element firefly luciferase assay (AID 624032);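 also: series mostly up to about 58 µM; plate controls were DMSO for no effect and PTC124 positive control mean for full effect; nearly all actives have a fitted effect of over 30% in size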
Outline: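 Luciferase reporter of PMP22 intronic-element expression in stably transfected S16 rat Schwann cells, read by ONE-Glo luminescence after 24 h compound exposure at 37 C. Activity scaled between DMSO (0%) and positive-control PTC124; concentration-effect curves quality-classified.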

[12] = S16 Schwann cell PMP22 intronic element beta-lactamase assay (AID 624044; calls by dose curve; also: nearly all actives have a fitted effect of over 15% in size; also: potency is read from the fitted curve at half-maximal effect)
Outline: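 Rat S16 Schwann cells with beta-Lac driven by a PMP22 intronic element, compound-treated 24 h at 37 °C. LiveBLAzer FRET B/G read: 460 nm normalized to potassium clavulanate vs DMSO; 535 nm FRET as viability; concentration-effect curves classified.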

[13] = molecular target: Glutaminase kidney isoform, mitochondrial (Homo sapiens) (UniProt O94925); assay: qHTS for Inhibitors of Glutaminase (GLS): LOPAC Validation (AID 624146);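 also: glutamate product detected by oxidase and peroxidase coupled Amplex red fluorescence gain; series mostly up to about 46 µM; % is scaled to controls: 0 for no effect and ±100 for the full control effect; nearly all actives have a fitted effect of over 60% in size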
Glutaminase kidney isoform, mitochondrial (Homo sapiens), sequence (O94925 whole entry, looked up, canonical isoform): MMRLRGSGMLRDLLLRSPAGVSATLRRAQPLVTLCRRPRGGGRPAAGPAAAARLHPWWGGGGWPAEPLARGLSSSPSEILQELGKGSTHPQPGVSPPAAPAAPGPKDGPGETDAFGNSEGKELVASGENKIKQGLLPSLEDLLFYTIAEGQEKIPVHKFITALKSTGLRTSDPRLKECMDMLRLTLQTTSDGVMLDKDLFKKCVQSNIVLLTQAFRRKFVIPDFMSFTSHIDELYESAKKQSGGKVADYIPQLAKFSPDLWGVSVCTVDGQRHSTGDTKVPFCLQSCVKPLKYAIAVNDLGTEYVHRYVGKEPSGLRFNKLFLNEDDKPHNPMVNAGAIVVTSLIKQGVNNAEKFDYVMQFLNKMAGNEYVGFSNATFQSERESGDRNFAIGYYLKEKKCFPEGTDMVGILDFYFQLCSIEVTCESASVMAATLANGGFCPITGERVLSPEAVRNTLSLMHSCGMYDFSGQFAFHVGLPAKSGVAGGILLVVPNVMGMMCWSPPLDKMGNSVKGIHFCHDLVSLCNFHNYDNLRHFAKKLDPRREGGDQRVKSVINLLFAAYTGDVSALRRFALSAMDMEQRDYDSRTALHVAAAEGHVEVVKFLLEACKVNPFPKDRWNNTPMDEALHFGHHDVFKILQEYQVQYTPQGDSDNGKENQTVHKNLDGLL
Outline: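 Coupled fluorescence readout: glutamate oxidase/HRP/Amplex Red detect glutamate formed by hKGA from L-glutamine (1 mM solution added). Buffer 45 mM KH2PO4 pH 8.2, 0.02% Tween-20; reads at t0 and 30 min RT.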

[14] = molecular target: Glucagon-like peptide 1 receptor (Homo sapiens) (UniProt P43220); assay: qHTS of GLP-1 Receptor Agonists: LOPAC Validation (AID 624148);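 also: luminescence from a luciferase reporter switched on by cAMP; 0% is about no effect; higher luminescence signal means agonism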
Glucagon-like peptide 1 receptor (Homo sapiens), sequence (P43220 whole entry, looked up): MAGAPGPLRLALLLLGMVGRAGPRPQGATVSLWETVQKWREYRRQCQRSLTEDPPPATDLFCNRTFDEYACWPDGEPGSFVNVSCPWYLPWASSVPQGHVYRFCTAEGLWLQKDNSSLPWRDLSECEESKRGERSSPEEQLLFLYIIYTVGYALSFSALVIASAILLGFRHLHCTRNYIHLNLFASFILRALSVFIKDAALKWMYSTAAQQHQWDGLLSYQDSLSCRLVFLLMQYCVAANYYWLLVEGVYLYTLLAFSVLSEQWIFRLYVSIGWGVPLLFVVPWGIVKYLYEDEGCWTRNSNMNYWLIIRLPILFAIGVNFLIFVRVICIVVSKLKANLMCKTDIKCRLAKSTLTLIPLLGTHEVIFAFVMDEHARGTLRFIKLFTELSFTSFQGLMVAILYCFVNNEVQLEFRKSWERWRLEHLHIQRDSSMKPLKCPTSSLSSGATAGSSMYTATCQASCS
Outline: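 Agonism scored as increased luciferase luminescence driven by cAMP in HEK293 clones carrying GLP-1R. Cells settled 12 hours, received compound for 4-6 hr at 37 deg C, 5% CO2, and were read after 12 min detection reagent at RT.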

[15] = qHTS of Nrf2 Activators: LOPAC Validation (AID 624149); also: 0% is about no effect
Outline: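 Luminescence read-out of ARE-luciferase activation: AREc32_Fluc cells treated with compounds for 24 hr at 37 deg C, then lysed with Steady-Glo for 30 min at room temperature before reading.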

[16] = HTS Assay for Allosteric Antagonists of the Human D2 Dopamine Receptor: Hit Validation in HTRF (AID 624455);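 also: stable D1 dopamine receptor cell line scored for blocking the D1 response; % is scaled to controls: 0 for no effect and ±100 for the full control effect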
Outline: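 First, antagonism was screened by calcium flux in a force-coupled, inducible Hek293 Trex D2 line challenged with EC80 dopamine. Hits then went into an HTRF assay in cells stably expressing D1, testing inhibition of the D1 response.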

Clc1ccc(C(Cn2ccnc2)OCc2ccsc2Cl)c(Cl)c1 (stereo not given)
active: Potency [1] 10 µM
inactive: Potency [2]

CCc1nc(N)nc(N)c1-c1ccc(Cl)cc1
19.5% and 21%: max response [5]
inactive: outcome [3] | outcome [4] | outcome [6] | outcome [7] | activity change % (negative = inhibition) [9] 6.74% and -7.45% | Potency [10] | Potency [11]
39.8 µM (active) and inactive: Potency [1]
active: Potency [12] 9.99 µM
8.81%: max response [8]

COc1cc(OC)c(C(=O)CCCN2CCCC2)c(OC)c1
3.94%: max response [5]
inactive: outcome [3] | outcome [4] | outcome [6] | outcome [7] | Potency [1] | Potency [2] | Potency [10] | Potency [11]
-15.1%: max response [8]

Cc1ccc(C)c(OCCCC(C)(C)C(=O)O)c1
26.9% and -2.09%: max response [5]
4.23% and -4.48%: max response [8]
inactive: outcome [6] | outcome [7] | activity change % (negative = inhibition) [9] -13.4% and -13.2% | Potency [1] | Potency [2] | Potency [10] | Potency [11] | Potency [12]

COC(=O)C1=C(C)NC(C)=C(C(=O)OC(C)C)C1c1cccc2nonc12 (stereo not given)
inactive: Potency [1]

CC1(C)NC(=O)N(c2ccc([N+](=O)[O-])c(C(F)(F)F)c2)C1=O
inactive: outcome [3] | outcome [4] | outcome [6] | outcome [7] | Potency [1] | Potency [10] | Potency [12] | Potency [13] | outcome [14] | outcome [15] | outcome [16]
-4.34%: max response [8]
13.6%: max response [5]

c1ccc2[nH]c(-c3cscn3)nc2c1
8.2% and -19.9%: max response [5]
inactive: outcome [3] | outcome [4] | outcome [6] | outcome [7] | activity change % (negative = inhibition) [9] -27.5% | Potency [1] | Potency [10] | Potency [11] | Potency [12]
-4.89% and -3.75%: max response [8]

CS(=O)(=O)OCCCCOS(C)(=O)=O
inactive: outcome [3] | outcome [4] | outcome [6] | Potency [1] | Potency [10] | Potency [11] | Potency [12]
-9.47% and 11.7%: max response [5]
2.17% and -2.42%: max response [8]

Nc1ccc(S(N)(=O)=O)cc1
inactive: outcome [6] | outcome [7] | activity change % (negative = inhibition) [9] -5.21% | Potency [2] | Potency [10] | Potency [11] | Potency [12]
-7.58%: max response [8]
-11.9%: max response [5]

O=C(NCCO[N+](=O)[O-])c1cccnc1
inactive: Potency [1] | Potency [2] | Potency [10]

CC(=O)Nc1ccc(O)cc1
inactive: Potency [1] | Potency [2] | Potency [10]

Cc1ccc(S(=O)(=O)NC(=O)NN2CC3CCCC3C2)cc1 (stereo not given)
inactive: Potency [1]

COc1c2occc2cc2ccc(=O)oc12
0.567% and -6.27%: max response [8]
inactive: outcome [3] | outcome [4] | outcome [6] | outcome [7] | activity change % (negative = inhibition) [9] 4.14% and -14.9% | Potency [1] | Potency [10] | Potency [11] | Potency [12]
-1.38%: max response [5]

O=c1c(O)c(-c2ccc(O)cc2O)oc2cc(O)cc(O)c12
active: Potency [1] 3.16 µM
inactive: outcome [3] | outcome [4] | outcome [7] | outcome [14] | outcome [15] | outcome [16]

CNC[C@H](O)c1ccc(O)c(O)c1
-11.1%: max response [5]
-9.39%: max response [8]
inactive: outcome [3] | outcome [4] | outcome [6] | outcome [7] | Potency [1] | Potency [2] | Potency [10] | Potency [11] | Potency [13] | outcome [15]

CC(=O)N1CCN(c2ccc(OC[C@H]3CO[C@](Cn4ccnc4)(c4ccc(Cl)cc4Cl)O3)cc2)CC1
inactive: outcome [7] | Potency [13] | outcome [14] | outcome [15] | outcome [16]

N=C(N=C(N)N)N1CCOCC1
inactive: Potency [1] | Potency [2] | Potency [10] | Potency [11]

NS(=O)(=O)c1cc(C(=O)O)c(NCc2ccco2)cc1Cl
inactive: outcome [3] | outcome [4] | outcome [7] | activity change % (negative = inhibition) [9] -7.01% and -13.6% | Potency [2] | Potency [10] | Potency [11] | Potency [12]

COc1c(O)cc2c(c1O)[C@@H]1O[C@H](CO)[C@@H](O)[C@H](O)[C@H]1OC2=O
inactive: Potency [1]

N[C@@H](Cc1cc(I)c(Oc2cc(I)c(O)c(I)c2)c(I)c1)C(=O)O
-7.79%: max response [5]
inactive: outcome [3] | outcome [4] | outcome [6] | Potency [1] | Potency [10] | Potency [11] | Potency [12]

Cc1cccc(CN2CCN(C(c3ccccc3)c3ccc(Cl)cc3)CC2)c1 (stereo not given)
active: Potency [1] 1.26 µM

CC(C)CC(=O)N[C@H](C(=O)N[C@H](C(=O)N[C@@H](CC(C)C)[C@@H](O)CC(=O)N[C@@H](C)C(=O)N[C@@H](CC(C)C)[C@@H](O)CC(=O)O)C(C)C)C(C)C (Isovaleryl-VV[Sta]A[Sta]-OH)
inactive: Potency [1]

Clc1ccc(C(Cn2ccnc2)OCc2c(Cl)cccc2Cl)c(Cl)c1 (stereo not given)
active: Potency [1] 7.94 µM

CCCCC(CC)COC(=O)C(C#N)=C(c1ccccc1)c1ccccc1 (stereo not given)
-18.7%: max response [8]
inactive: outcome [3] | outcome [4] | activity change % (negative = inhibition) [9] -9.58% | Potency [1] | Potency [10] | Potency [12]
